Results as given in PMC13494018.

B1: design_609_7ee6ce64-4629-41e8-bcb4-ba0da017284d_297_dldesign_0_cycle1_af2pred (protein)
chain: SPEEMIKKGKELVEKRLEKAKKTAEEKTPEEAKREAEAAVAFAEGVAEALAKHPEAAAAGEALLKETKEEAEKIIKKAKE
B2: design_609_7ee6ce64-4629-41e8-bcb4-ba0da017284d_842_dldesign_0_cycle1_af2pred (protein)
chain: SMREEELEADRKKVDEGAKELKKLGEEAAKKAKTWEEFVKGHKELREKAKEVVDAALPEVKPYAEKAASKVVHDARQKGAENVQKQK
B3: design_609_7ee6ce64-4629-41e8-bcb4-ba0da017284d_829_dldesign_0_cycle1_af2pred (protein)
chain: LEEELKKAIEEAKKAVKELKEAAKKRPLTPEEIAKLVTKVSNELGKVRFLSAEALVNKKYEKVGEEGRKAAKEIREEAKEAIKLSKEK
B4: design_609_7ee6ce64-4629-41e8-bcb4-ba0da017284d_401_dldesign_0_cycle1_af2pred (protein)
chain: AIEELIKKGKERGEKAAKRVKEGTMTPEAAKDIFKNIIKELAKAGGEEEGKKIALEGADLLAEADPEFGKKFKKEVEKE
B5: design_609_7ee6ce64-4629-41e8-bcb4-ba0da017284d_143_dldesign_0_cycle1_af2pred (protein)
chain: EEEKKELLESESYAIQAAHAVAAKDPATAEEAKEAFEYVALVGVEKARELLEKAKTDAESLKAAVAEAKELAKEVKKKLE
B6: design_609_7ee6ce64-4629-41e8-bcb4-ba0da017284d_741_dldesign_0_cycle1_af2pred (protein)
chain: EKELAEEVIKKIKEKAEKAIKEGVSREEAEKVIKEIEELATKASWEAPEYAKELNRAAKEEKKKIKKAVEEREA
B7: design_609_7ee6ce64-4629-41e8-bcb4-ba0da017284d_250_dldesign_0_cycle1_af2pred (protein)
chain: MEEVKKKAEKALKEAKAALKEAKALGNEEAIKAAEQAIKFAKKALEYAEKGDLNGAEAYLEAAKHALKVAKDAIKAAKKAA
B8: design_609_7ee6ce64-4629-41e8-bcb4-ba0da017284d_287_dldesign_0_cycle1_af2pred (protein)
chain: MLKEEAKKVAEKGKKEGKYEEAIKELSEIAAKAYELAAEKLLDKETKEEGEKYREAARLARELGKELEKAA
B9: design_609_7ee6ce64-4629-41e8-bcb4-ba0da017284d_665_dldesign_0_cycle1_af2pred (protein)
chain: MDEEKLKMAEEEMKEGEKYAKAAKAALKKGDAKKAATLASEALASYNAAAHLYELAGDKEKAKKALEEGKKVVEEVGAAVKA
B10: design_609_7ee6ce64-4629-41e8-bcb4-ba0da017284d_519_dldesign_0_cycle1_af2pred (protein)
chain: SEEAERELTLAKGYAELAKELAEQGPKAAKSAVKDAEKEAKEAEKIDPEVGKKAKELAEEAKKYVEEKEK
B11: design_609_7ee6ce64-4629-41e8-bcb4-ba0da017284d_730_dldesign_0_cycle1_af2pred (protein)
chain: SEQAKEELEKQEKVKEVAKKVRKALKELEEAGDEEAKKEAEKLRKEASEARLLAADDPEKGLEEMKKVLEKAEKKLKEVKAKL
B12: design_609_7ee6ce64-4629-41e8-bcb4-ba0da017284d_187_dldesign_0_cycle1_af2pred (protein)
chain: AEAEKAKAEEAAKVAEEKIKKVEKLDPKKAEELRKKLKEAMAKPDAYKAVAKVSHDAYEALAEAEWEKRK
B13: design_609_7ee6ce64-4629-41e8-bcb4-ba0da017284d_830_dldesign_0_cycle1_af2pred (protein)
chain: MESLKETFEKMAKLVKKFAEYLEKLDPEAGKKTLEILKKGEEAKTPSEAISLVLRAAVYGAKELGKYDKELALEKLEKVFDL
B14: design_609_7ee6ce64-4629-41e8-bcb4-ba0da017284d_654_dldesign_0_cycle1_af2pred (protein)
chain: AAAEQAKLKAEAKALMAAMKAAGKAGDVAAVEAAAKAALAKAKELAKIDPALGSKLAAEIHETRAEALSTARKTREEKKKEEELKK
B15: design_609_7ee6ce64-4629-41e8-bcb4-ba0da017284d_367_dldesign_0_cycle1_af2pred (protein)
chain: KRKEEQLEKLKKLAEELEKKAKEYEKDKNFKEVAKAYKEAAKKLKEAAKTGDSKVAHEARQKAAEAEWLEKKAK
B16: design_609_7ee6ce64-4629-41e8-bcb4-ba0da017284d_862_dldesign_0_cycle1_af2pred (protein)
chain: MEVAKLAHEALEAAAEGEAVAKNDPEKREKLRELARKAREAAKKGDVEEAKKLAKEVKKLAKALEKEKKEKEK
B17: design_609_7ee6ce64-4629-41e8-bcb4-ba0da017284d_738_dldesign_0_cycle1_af2pred (protein)
chain: MEEALARIDAALKRAKELAKEAEKAGDKKAAAEMESAIAFAEQQRENALKGSPEYAKKAAEAAEAYTDRKIKRAEEIRKKK
B18: design_609_7ee6ce64-4629-41e8-bcb4-ba0da017284d_478_dldesign_0_cycle1_af2pred (protein)
chain: DAVKKAAEEAAKEAAKHPKGEKIAKAIEKGAEVAIKNSDKSFSQAAGDGASTIISLLGKEAGVDAIEAQDYADYWLDLVEKNS
B19: design_609_7ee6ce64-4629-41e8-bcb4-ba0da017284d_739_dldesign_0_cycle1_af2pred (protein)
chain: SEASKAAAEAYEKLAETEYLAKKAKESNAEEAEKYAKEAKEAAKEAIEAAKKAAELAPEGAPLMKKVEEKAKKAAEEAEKYAKKKK

Target: VTCN1, Q7Z7D3
Sequence (Q7Z7D3 whole entry): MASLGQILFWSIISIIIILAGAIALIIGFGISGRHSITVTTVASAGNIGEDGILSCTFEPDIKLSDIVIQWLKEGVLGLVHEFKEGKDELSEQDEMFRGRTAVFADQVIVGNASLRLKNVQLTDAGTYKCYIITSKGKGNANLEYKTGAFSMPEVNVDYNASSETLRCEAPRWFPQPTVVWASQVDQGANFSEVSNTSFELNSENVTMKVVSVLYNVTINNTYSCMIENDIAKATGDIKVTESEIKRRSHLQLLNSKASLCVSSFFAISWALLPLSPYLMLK

Binding in a display sort, inactive:
B1 not found, B2 not found, B3 not found, B4 not found, B5 not found, B6 not found, B7 not found, B8 not found, B9 not found, B10 not found, B11 not found, B12 not found, B13 not found, B14 not found, B15 not found, B16 not found, B17 not found, B18 not found, B19 not found
